# Experimental data: the supplement of paper PMC10498489
# Among all 2,300 compounds or so, about 330 (14%) showed activity. Not all results are given here. A number with no mark means an inactive call.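 Rule for the calls: active = median modified Z-score above 1.96; inactive = 1.96 or below.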
# Tested on: HepG2 Srxn1-GFP reporter cells (+30 nM CDDO-Me)
# Test: Srxn1-GFP intensity median modified Z-score relative to plate median; higher = stronger NRF2 / oxidative stress reporter activation, active = hit call of the paper
# Conditions: 10 µM; exposure time: 24h
# How it was run: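 In 96-well plates holding 20,000 HepG2 Srxn1-GFP BAC reporter cells per well, compound at 10 μM and an NRF2 activator at 30 nM were added together for 24 h, with DMSO at ≤0.1%, across three replicate plates. After fixation in formaldehyde and Hoechst staining, confocal images were analysed cell by cell for cytoplasmic GFP, and images containing under 100 cells were excluded. Values are replicate medians of the per-plate modified Z-score of GFP intensity, scaled by 1.4826 × median absolute deviation.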
row,Structure (SMILES),Srxn1-GFP intensity median modified Z-score
1,CC[C@H]1OC(=O)C(C)[C@@H](O[C@H]2C[C@@](C)(OC)[C@@H](O)[C@H](C)O2)[C@H](C)[C@@H](O[C@@H]2O[C@H](C)C[C@H](N(C)C)[C@H]2O)[C@](C)(O)CC(C)C(=NOCOCCOC)C(C)[C@@H](O)[C@]1(C)O (stereo partly drawn) [euspeclibcmpd567],-0.00752
2,CCOC(=O)O[C@]1(C(=O)COC(=O)CC)CCC2C3CC=C4CC(=O)C=C[C@]4(C)C3[C@@H](O)C[C@@]21C (stereo partly specified) [euspeclibcmpd1145],-0.25
3,CON(C)C(=O)c1ccccc1Nc1cccc(C(F)(F)F)c1,1.46
4,CC(=O)N1CCc2cc(C(=O)C(C)Sc3nnc4c(Cl)cc(Cl)cn34)ccc21 (stereo unspecified),1.9
5,Cc1cc2nc3c(=O)[nH]c(=O)nc-3n(C[C@@H](O)[C@@H](O)[C@@H](O)COP(=O)(O)O)c2cc1C [euspeclibcmpd2323],-0.0697
6,Oc1ccc2ccccc2c1 [euspeclibcmpd1176],1.48
7,CC(=O)OC1(C(C)=O)CCC2C3=CC(Cl)=C4CC(=O)C5CC5C4(C)C3CCC21C (stereo unspecified) [euspeclibcmpd1971],-0.163
8,CC(=O)C1CCC2C3CC(C)=C4CC(=O)CC[C@]4(C)C3[C@@H](O)C[C@]12C (stereo partly specified) [euspeclibcmpd179],-0.562
9,Clc1ccc(CCC(Cn2ccnc2)Sc2c(Cl)cccc2Cl)cc1 (stereo unspecified) [euspeclibcmpd650],26.7 (active)
10,COc1c(O)c(C)c(C=CCCCCCCCCO)c(O)c1OC [euspeclibcmpd1216],-0.228
11,CN1C(C(=O)N=c2cccc[nH]2)C(=O)c2sccc2S1(=O)=O (stereo unspecified) [euspeclibcmpd536],-0.404
12,NC(=O)N1c2ccccc2CC(=O)c2ccccc21 [euspeclibcmpd673],-0.538
13,O=c1cc(-c2ccccc2)oc2ccc(O)cc12 [euspeclibcmpd1505],0.447
14,CCCOc1cc(N)ccc1C(=O)OCCN(CC)CC [euspeclibcmpd379],0.431
15,Cc1ccc2c(c1)CC[C@H]1CC(=O)CC[C@]21C [euspeclibcmpd2206],0.163
16,Cc1cnn(CCC(=O)NC2CCCN(c3ccc(C)nn3)C2)c1 (stereo unspecified),1.37
17,CCCC[C@@H](CC)COC(=O)C(C#N)=C(c1ccccc1)c1ccccc1 [euspeclibcmpd936],0.649
18,CC1=c2c(C)c(O)c(C(=O)O)c(O)c2=CO[C@@H]1C [euspeclibcmpd1555],1.14
19,C[C@]12CCC3c4ccc(O)cc4CCC3C1CC[C@@H]2OC(=O)CCC1CCCC1 (stereo partly specified) [euspeclibcmpd116],-0.256
20,COc1cc(C=CC(=O)CC(=O)C=Cc2ccc(O)c(OC)c2)ccc1O [euspeclibcmpd1307],23.5 (active)
21,CCN(CC)CCNc1ccc(CO)c2sc3ccccc3c(=O)c12 [euspeclibcmpd550],13.8 (active)
22,CCCCC(=O)O[C@H]1CCC2C3CCc4cc(O)ccc4C3CC[C@@]21C (stereo partly specified) [euspeclibcmpd117],-0.716

row,Structure (SMILES),Srxn1-GFP intensity median modified Z-score
1,CCOC(=O)C1=C(C)N=C(C)C(C(=O)OC)C1c1cccc([N+](=O)[O-])c1 (stereo unspecified) [euspeclibcmpd494],0.225
2,COc1ccc2c(c1)OCC(Cc1ccc(O)c(OC)c1)C2=O (stereo unspecified) [euspeclibcmpd1837],0.677
3,C[C@]12CCC(=O)CC1=CCC1C2C(=O)C[C@@]2(C)C1CC[C@]2(O)C(=O)CO (stereo partly specified) [euspeclibcmpd1248],-0.459
4,C[C@@H]1O[C@@H](OC[C@H]2OC(Oc3c(-c4ccc(O)c(O)c4)oc4cc(O)cc(O)c4c3=O)[C@H](O)[C@@H](O)[C@@H]2O)[C@H](O)[C@H](O)[C@H]1O (stereo partly specified) [euspeclibcmpd2149],-0.139
5,O=C(O)c1cc(N=Nc2ccc(S(=O)(=O)N=c3cccc[nH]3)cc2)ccc1O [euspeclibcmpd280],-0.614
6,Oc1cn2c(n1)Nc1ccc(Cl)c(Cl)c1C2 [euspeclibcmpd824],-0.784
7,O=c1cc(-c2ccc(O)cc2)oc2ccc(O)cc12 [euspeclibcmpd1816],1.7
8,CC(C)CCCC(C)C1CCC2C3CC[C@H]4CC(=O)CC[C@]4(C)C3CC[C@]12C (stereo partly specified) [euspeclibcmpd1405],-0.338
9,COc1cc(OC)c2c(=O)c(-c3ccc4c(c3)OCO4)coc2c1 [euspeclibcmpd1964],0.515
10,O=c1[nH]cnc2[nH]cnc12 [euspeclibcmpd1584],0.249
11,CC1(C)C(=O)C2C[C@@]3(O)C4=CC(=O)O[C@@H](c5ccoc5)[C@]4(C)CCC3[C@](C)(C2=O)[C@H]1CC(=O)O (stereo partly specified) [euspeclibcmpd1558],-0.051
12,C[C@@H](COc1ccccc1)N[C@H](C)[C@H](O)c1ccc(O)cc1 [euspeclibcmpd167],4.4 (active)
13,CC1(C)O[C@H]2CC(=O)OC[C@]23[C@H]2CC[C@@]4(C)[C@H](c5ccoc5)OC(=O)C5O[C@]54[C@]2(C)C(=O)C[C@@H]13 (stereo partly specified) [euspeclibcmpd1497],0.563
14,COC(=O)c1c(C)c2c(c(C)c1O)OC(=O)c1c(C)c(Cl)c(O)c(Cl)c1O2 [euspeclibcmpd1600],12.9 (active)
15,O=c1c(O)c(-c2ccccc2)oc2ccccc12 [euspeclibcmpd1679],1.3
16,Clc1ccc(CSC(Cn2ccnc2)c2ccc(Cl)cc2Cl)cc1 (stereo unspecified) [euspeclibcmpd401],22.5 (active)
17,C[N+](C)(C)CCOP(=O)(O)OP(=O)(O)OC[C@H]1OC(n2ccc(=N)[nH]c2=O)[C@H](O)[C@@H]1O (stereo partly drawn) [euspeclibcmpd812],-0.665
18,Oc1ccc(O)cc1 [euspeclibcmpd672],0.74
19,O=c1[nH]c(=O)n(C2C[C@H](O)[C@@H](CO)O2)cc1C(F)(F)F (stereo partly drawn) [euspeclibcmpd660],2.21 (active)
20,COC(=O)C1=C(C)N=C(C)C(C(=O)OCCN(C)Cc2ccccc2)C1c1cccc([N+](=O)[O-])c1 (stereo unspecified) [euspeclibcmpd393],-0.375
21,CCN(CC)CCNC(=O)COc1ccc(OC)cc1 [euspeclibcmpd2435],-0.25
22,O=C(O)c1nc2cc(Cl)c(Cl)cc2[nH]c1=O [euspeclibcmpd1804],-0.361

row,Structure (SMILES),Srxn1-GFP intensity median modified Z-score
1,CCCCC(=O)Oc1ccccc1C(=O)O [euspeclibcmpd1887],14.5 (active)
2,COc1ccc2[nH]c3cc(Cl)ccc3c(=Nc3cc(CN4CCCC4)c(O)c(CN4CCCC4)c3)c2n1 [euspeclibcmpd1080],9.12 (active)
3,COc1cc2occ(-c3ccccc3)c(=O)c2c(OC)c1C [euspeclibcmpd2367],3.02 (active)
4,O=C(C=Cc1ccc(O)c(O)c1)OCCc1ccccc1 [euspeclibcmpd1775],3.45 (active)
5,COC(=O)C[C@H]1C(C)(C)[C@@H](OC(C)=O)C2CC3=C4CC(=O)O[C@@H](c5ccoc5)[C@]4(C)CCC3[C@@]1(C)C2=O (stereo partly specified) [euspeclibcmpd1559],0.833
6,CCCCCCCC/C=C/CCCCCCCCOP(=O)(O)OCC[N+](C)(C)C [euspeclibcmpd1773],1.28
7,NCCCC(N)CC(=O)NCC1NC(=O)C(CO)NC(=O)C(N)CNC(=O)C(C2CCN=C(N)N2)NC(=O)C(C=NC(N)=O)NC1=O (stereo not drawn) [euspeclibcmpd1312],0
8,O=C(O)CN(CCN(CC(=O)O)CC(=O)O)CC(=O)O [euspeclibcmpd2457],-0.0932
9,Cc1cc(C(C)(C)C)c(O)c(C(C)(C)C)c1 [euspeclibcmpd1001],14.5 (active)
10,CNCc1ccccc1 [euspeclibcmpd1631],-0.463
11,COc1ccc2c(C)cc(=O)oc2c1 [euspeclibcmpd1528],-0.287
12,NC(=O)NC(CC(=O)O)C(=O)O (stereo unspecified),1.02
13,OCc1c[nH]c2ccccc12 [euspeclibcmpd1454],0.00439
14,O=C(O)CN(CCN(CC(=O)O)CC(=O)O)CC(=O)O,2.26 (active)
15,CCOC(=O)c1ccc(O)cc1 [euspeclibcmpd974],-0.257
16,C=C1C[C@]23C[C@@]1(O)CC[C@H]2[C@@]12C=C[C@H](O)[C@@](C)(C(=O)O1)[C@H]2C3C(=O)O (stereo partly specified) [euspeclibcmpd1408],0.616
17,CC(=O)c1c(O)c(C)c(O)c2c1OC1=CC(=O)C(C(C)=O)C(=O)C12C (stereo unspecified) [euspeclibcmpd1449],12.3 (active)
18,Cc1cc(C(C)(C)C)c(O)c(C)c1CC1=NCCN1 [euspeclibcmpd222],0.261
19,CC(=O)OC1C[C@@]2(C)C(C[C@@H](O)C3[C@]2(C)CC[C@H]2[C@H](C)[C@H](O)CC[C@]32C)C1=C(CCC=C(C)C)C(=O)O (stereo partly drawn) [euspeclibcmpd136],-0.739
20,CC(C)(S)C(N)C(=O)O (stereo unspecified) [euspeclibcmpd968],0.0726
21,NC(=O)COC(=O)c1ccccc1Nc1cccc(C(F)(F)F)c1,1.26
22,CC=C(c1ccc(O)cc1)C(CC)c1ccc(O)cc1 (stereo unspecified) [euspeclibcmpd93],0.179
